IMPase inh = cell-permeable inhibitors of inositol monophosphatase (IMPase); 120,000 tested, under 10 active; inhibition (IP1 accumulation), % at 46.1 µM; CHO-M1 cells, IP1 accumulation, HTRF TR-FRET ratio; P97697; active = well fitted curve in the direction sought with a large enough effect in the signal ratio, not every such curve was filed as active; inconclusive = small, poorly fitted or top-dose-only effect, or a change in a side signal; inactive = no such curve, though single readings can be large or run the other way; the % refers to the signal ratio;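 note: cells stimulated with carbachol in lithium chloride buffer; higher means more IMPase inhibition seen as more IP1 and lower FRET ratio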
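Seeded CHO-M1 cells were dosed with compound at up to 46 uM, stimulated with carbachol for 30 min, then lysed in IP-One detection reagents. Higher IP1 lowers the TR-FRET signal.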
Lamin A splicing = changes lamin A minigene splicing in HeLa cells; HeLa LMNA splicing GFP/RFP minigene ratio, 48 h; Potency, µM (titrated, usually from 46.1 µM), hits mostly inhibitors; 200,000 compounds, 0.01% hits; AID 1487; active = well fitted inhibition curve with a large enough effect in the signal ratio, with a control signal flat, not every such curve was filed as active; inconclusive = small, poorly fitted or top-dose-only effect, or effect the other way, or a change in a side signal; the % refers to the signal ratio
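Read-out is the ratio of GFP to DsRed2 object intensity, acquired by 488 nm laser-scanning cytometry on HeLa lamin A-EGFP minigene reporter cells. Compound incubation 48 hrs at 37 °C in Opti-MEM with 2% FBS; DMSO 0.5% final.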
ALDH1A1 inh = blocks purified human ALDH1A1 activity | AID 1030 | 220,000 compounds, 7.3% hits | Purified ALDH1A1, NADH fluorescence, propionaldehyde substrate | P00352 | Potency, µM (titrated, usually from 75.3 µM), usual class: inhibitors
Target sequence (P00352 whole entry, looked up): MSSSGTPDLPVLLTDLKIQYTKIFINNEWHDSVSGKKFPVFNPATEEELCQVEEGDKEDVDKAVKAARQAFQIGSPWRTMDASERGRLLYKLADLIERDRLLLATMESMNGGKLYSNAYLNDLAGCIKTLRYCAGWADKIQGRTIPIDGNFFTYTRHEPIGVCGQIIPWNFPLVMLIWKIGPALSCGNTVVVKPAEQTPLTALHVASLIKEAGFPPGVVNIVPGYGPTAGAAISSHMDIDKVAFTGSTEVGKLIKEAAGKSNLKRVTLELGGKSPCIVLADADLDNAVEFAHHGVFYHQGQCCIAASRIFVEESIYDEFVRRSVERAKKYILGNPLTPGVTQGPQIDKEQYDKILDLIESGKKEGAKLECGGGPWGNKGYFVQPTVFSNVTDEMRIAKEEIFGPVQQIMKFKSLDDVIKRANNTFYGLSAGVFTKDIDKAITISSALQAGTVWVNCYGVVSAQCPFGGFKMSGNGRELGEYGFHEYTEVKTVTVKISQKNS
PNC inhibitor = blocks assembly of the perinucleolar compartment; PC3M PTB-GFP, PNC prevalence imaging, 16 h; stronger effect = lower value; activity change (PNC), negative = inhibition, % at 10 µM; 140,000 compounds, 3.1% hits;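 active = readout at or below -70, meaning at least 70% loss of cells showing the perinucleolar compartment, a nuclear body marking cancer cells; inconclusive = readout between -30 and a set limit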
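Read-out is percentage of cells bearing a perinucleolar compartment, from automated 20x imaging of fixed, Hoechst-stained PC3M PTB-GFP cells. Cells were seeded 4 h, then exposed 16 h to compound (23 nl of library stock) in duplicate plates.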
HPGD inh = blocks human HPGD enzyme activity; P15428; Potency, µM, actives largely listed as inhibitors; 150,000 compounds, 4.3% hits; purified HPGD, NADH fluorescence kinetic, PGE2 substrate
Target sequence (P15428 whole entry, looked up): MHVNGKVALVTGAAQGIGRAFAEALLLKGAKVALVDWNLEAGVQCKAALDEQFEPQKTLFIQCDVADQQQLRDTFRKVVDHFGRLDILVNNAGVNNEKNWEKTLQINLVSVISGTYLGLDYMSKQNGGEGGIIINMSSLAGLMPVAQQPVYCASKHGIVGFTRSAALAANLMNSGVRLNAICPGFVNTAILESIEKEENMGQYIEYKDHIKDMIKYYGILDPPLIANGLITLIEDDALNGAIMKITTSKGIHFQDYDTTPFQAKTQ
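20 nM HPGD preincubated 15 min at room temperature with compound in 50 mM Tris-HCl pH 8, 0.01% Tween 20. Started with 1 mM NAD+ and 30 uM prostaglandin E2; NADH fluorescence (360/450 nm) read 5 times over 30-s intervals, last minus first.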
Luc counter = counter-screen: inhibitors of Kinase-Glo firefly luciferase. Q27757. AID 1379. Kinase-Glo luciferase, ATP luminescence, 8 min. Potency, µM (series often up to 38.3 µM), most hits filed as inhibitors. 200,000 compounds, 0.28% hits; active = well fitted inhibition curve with a large enough effect; inconclusive = small, poorly fitted or top-dose-only effect; note: nearly all actives have a fitted effect of over 60% in size
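Inhibition of Kinase-Glo luciferase light generation was assessed at 10 uM ATP in pH 7.2 imidazole buffer, with luminescence measured after eight minutes at ambient temperature.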
Hits are given with their value; . = inactive; ? = inconclusive; / = not tested or not shown; ! = not active in a repeat; [ ] = another dose, or the depositor's remark. Only some compounds are listed: those with a hit (about 10% of all), similar ones and a draw of the others. Unless noted, calls come from the whole dose curve; as a rule, active = well fitted inhibition curve with a large enough effect (not every such curve was filed as active); inconclusive = small, poorly fitted or top-dose-only effect, or another doubt; inactive = no such curve, though single readings can be large or run the other way.

SMILES	IMPase inh	Lamin A splicing	ALDH1A1 inh	PNC inhibitor	HPGD inh	Luc counter
O=C(O)Cn1cc(/C=C2\C(=O)NC(=O)N(Cc3ccco3)C2=O)c2ccccc21	/	.	8.9µM	/	/	.
CC1CN=C(Nc2ccc(N(C)C)cc2)S1 (stereo not drawn)	.	.	.	.	/	/
CCOC(=O)CBr	/	/	?	/	.	/
Cc1nc2cc(C(=O)N3CCC4(CC3)OCCO4)ccc2n1-c1ccc(Br)cc1	.	.	?	.	8.91µM	.
CC1=NN(c2ccccc2)C(=O)C1/C=C1\C(=O)NC(=O)N(c2cc(C)cc(C)c2)C1=O (stereo not drawn)	?	.	?	.	.	.
Cc1ccc(N2C(=O)NC(=O)/C(=C/C=C/c3ccco3)C2=O)cc1	.	?	?	?	7.1µM	.
O=[N+]([O-])c1ccc(O[C@H]2O[C@@H](CO)[C@@H](O)[C@@H](O)[C@@H]2F)c([N+](=O)[O-])c1	.	/	/	/	/	/
CCCCCCCCCCCC[N+](C)(C)CCOc1ccccc1	/	?	14µM	/	.	/
N#CC1(c2ccccc2)CCN(C2CC(=O)N(c3ccc4c(c3)OCO4)C2=O)CC1 (stereo not drawn)	/	/	8.9µM	/	/	.
c1ccc2cc3c(cc2c1)-c1cccc2cccc-3c12	/	/	?	/	.	/
CNCCc1c[nH]c2ccccc12	/	.	18µM	/	/	.
CN1C(=O)C(=Cc2ccccc2Oc2ccc(Cl)c(F)c2)C(=O)N(C)C1=O	.	.	?	.	11.2µM	.
O=C(CN1CCCCC1)c1cccc(Br)c1	.	.	1.4µM	.	.	.
N/C(=N\N=C/c1ccc(-c2ccc(O)c(C(=O)O)c2)o1)N[N+](=O)[O-]	.	.	?	.	7.1µM	.
CSSC	/	/	.	/	.	/
Cc1nnc2n1-c1ccc(Cl)cc1C(c1ccccc1)=NC2	/	?	.	/	16µM	.
O=C(O)C[O][Sb][O]CC(=O)O	/	/	.[13.5 µM]	/	.	.[7.66 µM]
CCOC(=O)c1cc(C)sc1/N=C/C1C(=O)NC(=S)NC1=O	/	.	7.08µM	/	/	.
Cl/C=C/Cl	/	/	.	/	.	/
CN1C2CCC1/C(=C/c1ccccn1)C(=O)/C2=C\c1ccccn1	/	?	.	-109.0	.	.
CCOc1ccccc1OCCCCN1CCCC1	.	.	22µM	.	.	.
C/C(Cl)=C/CC1(CN2CCCC2=O)C(=O)NC(=O)NC1=O	.	.	.	-122	/	/
COC(=O)C1(C)C=C2C(=C(C)C(=O)C2C)CN1 (stereo not drawn)	/	/	?	/	.	.
CS/C(N)=C(C#N)/C(C#N)=C(\N)SC	/	/	7.1µM	/	?	.
O=C(CCl)c1ccc(Cl)cc1Cl	/	/	0.16µM	/	.	/
SMILES	IMPase inh	Lamin A splicing	ALDH1A1 inh	PNC inhibitor	HPGD inh	Luc counter
Cc1ccc(/C=C2/C(=O)NC(=O)N(C)C2=O)cc1	/	.	.	.	.	.
C[C@@H](O)CN(CCN(C[C@@H](C)O)C[C@@H](C)O)C[C@@H](C)O.O=[N+]([O-])O.[Cu]	/	/	?	/	.	.[7.66 µM]
NC(=NCCc1ccc(I)cc1)SCCCc1cnc[nH]1	.	/	.	/	.	.
CN(C)C1C(=O)C(C(N)=O)=C(O)[C@@]2(O)C(=O)C3=C(O)c4c(O)cccc4[C@@](C)(O)C3[C@H](O)C12 (stereo partly drawn)	/	/	7.08µM	/	?	.
CN1CCN(S(=O)(=O)c2cnc(Cl)c(Br)c2)CC1	.	?	2.5µM	.	.	.
O=C(NC1CN2CCC1CC2)c1ccc(-c2ccc([N+](=O)[O-])cc2)o1 (stereo not drawn)	/	.	0.447µM	.	.	.
O=C1C(Cl)=C(Cl)C(=O)C(Cl)=C1Cl	/	/	0.4µM	/	0.89µM	.
CC(C)C[C@H]1C(=O)N2CCCC2[C@]2(O)O[C@](NC(=O)[C@@H]3C=C4c5cccc6[nH]c(Br)c(c56)C[C@H]4N(C)C3)(C(C)C)C(=O)N12 (stereo partly drawn)	/	?	.	/	.	.
Cc1cccc(N)c1C	/	/	.	/	.	/
CCOC(=O)c1ncn2c1CN(C)C(=O)c1cc(N=[N+]=[N-])ccc1-2	/	/	?	/	.	.
COC(=O)N(c1ccccc1)P1(=S)OCCO1	.	.	4µM	?	8.9µM	.
Cc1c(O)c(O)cc2c1CC=C1[C@]3(C)CC[C@]4(C)CC[C@@](C)(C(=O)O)CC4[C@]3(C)CC[C@]12C (stereo partly drawn)	/	?	.	/	18µM	.
Cc1cccc(C(=O)Nc2ccc(Cl)cc2C(=O)c2ccccc2)c1	.	.	.	?	.	.
CCN(CC)CCN=Cc1c(O)n(Cc2ccco2)c(=O)[nH]c1=O	/	/	.	/	/	/
CC1=CC(=O)c2c(O)cccc2C1=O	.	/	16µM	/	25µM!	.
O=C(O)c1cc(N=Nc2ccc([As](=O)(O)O)cc2)ccc1O	/	/	.[13.5 µM]	/	.	.[7.66 µM]
CC(C)Nc1ccc(Nc2ccccc2)cc1	/	1.4µM	8.9µM	/	.	/
CN(C)CCCNCC(=O)Nc1ccc(Cl)cc1C(=O)c1ccccc1	/	/	2.82µM	/	/	.
CCN(CC)c1ccc(/C=C2\C(=O)NC(=O)N(Cc3ccco3)C2=O)cc1	/	.	0.5µM	.	16µM	.
COc1ccccc1N1CCN(C2CCN(C(=O)c3cccs3)CC2)CC1	.	.	?	-118.9	.	.
O=C(CCN1CC2CCC(CC2)C1)c1cccs1	/	/	0.071µM	/	.	.[7.66 µM]
CSc1ncc(/C=C2/C(=O)NC(=O)N(c3ccc(C)cc3)C2=O)cn1	/	.	?	/	/	.
Nc1ncc([N+](=O)[O-])s1	/	/	25µM	/	?	/
COC(=O)C1(O)CC2OC1(C)n1c3ccccc3c3c4c(c5c6ccccc6n2c5c31)C(=O)NC4 (stereo not drawn)	/	/	.[13.5 µM]	/	.	.
CNC(=O)CSP(=S)(OC)OC	/	.	?	/	.	.
SMILES	IMPase inh	Lamin A splicing	ALDH1A1 inh	PNC inhibitor	HPGD inh	Luc counter
O=C(O)[C@@H](Br)[C@H](Br)C(=O)O	/	/	.[13.5 µM]	/	.	.[7.66 µM]
O=C(Nc1cccc(Cl)c1)OC1CN2CCC1CC2 (stereo not drawn)	/	/	.	/	/	/
CC(=O)Nc1ccc(N=Cc2c(O)n(Cc3ccco3)c(=O)[nH]c2=O)cc1	/	?	9.5µM	/	/	/
C[N+](C)(C)CC#CCN1CCCC1=O	.	?	.	/	.	.
C[C@@H]1O[C@@H](O[C@H]2C[C@@H](O)[C@]3(CO)[C@H]4[C@H](O)C[C@]5(C)[C@@H](C6=CC(=O)OC6)CC[C@]5(O)[C@@H]4CC[C@]3(O)C2)[C@H](O)[C@H](O)[C@H]1O	/	?	.	-114.6	.	.
O=c1[nH]c(=O)n(CCc2ccccc2)c(O)c1C=NCCCn1ccnc1	.	.	.	.	.	.
COc1ccc2c3c1O[C@H]1C[C@H](O)C=C[C@@]31CCN(C)C2	.	/	.	/	.	.
COc1cc2c(cc1OC)[C@]13CC[N@+]4(C)CC5=CCO[C@H]6CC(=O)N2[C@@H]1C6[C@@H]5C[C@]34O (stereo partly drawn)	/	/	.[13.5 µM]	/	.	.[7.66 µM]
COc1ccccc1C1=NCc2nnc(C)n2-c2ccc(Cl)cc21	/	.	.	.	28µM	.
